ChEMBL document CHEMBL1157539, “Thousands of chemical starting points for antimalarial lead identification” (Nature, 2010)

Legend:
Format in all cases: functional
Plasmodium falciparum [1] = test: GSK_TCMDC: Inhibition of Plasmodium falciparum 3D7 in whole red blood cells, using parasite LDH activity as an index of growth. Test compounds present at 2uM
Plasmodium falciparum [2] = test: GSK_TCMDC: Inhibition of Plasmodium falciparum Dd2 in whole red blood cells, using parasite LDH activity as an index of growth. Test compounds present at 2uM
HepG2 = test: GSK_TCMDC: Percent inhibition of human HepG2 cell line. Test compounds present at 10uM.

| Compound | Inhibition (Plasmodium falciparum [1]) [%] | Inhibition (Plasmodium falciparum [2]) [%] | Inhibition (HepG2) [%] |
| --- | --- | --- | --- |
| Cn1cncc1C(=O)Nc1cccc(-c2ccc(-c3nc4ccccc4[nH]3)cc2)c1 | 99 | 11 | 0 |
| CC1CCCC(NCc2c(O)ccc3ccccc23)C1.Cl (stereo not drawn) | 93 | 25 | 10 |
| O=C(Nc1ccc2c(c1)OCO2)c1cc(-c2cccnc2)cnc1NCc1ccc2c(c1)OCO2 | 87 | 1 | 2 |
| CCOC(=O)N1CCC(NC(=O)c2ccc(C(C)(C)C)cc2OC)CC1 | 88 | 0 | 0 |
| Cc1cccc2nc(-c3ccc(-c4cccc(CN5CCN(c6ccncc6)CC5)c4)cc3)[nH]c12.O=C(O)C(F)(F)F | 100 | 99 | 50 |
| O=C(Nc1cccc(-c2ccc(-c3nc4cc(F)ccc4[nH]3)cc2)c1)c1ccncc1 | 100 | 96 | 52 |
| FC(F)(F)c1ccc2c(C=Cc3ccncc3)c[nH]c2c1 | 98 | 76 | 0 |
| Cl.c1ccc(-c2ccc3c(Nc4ccc5[nH]ccc5c4)ccnc3c2)nc1 | 91 | 78 | 11 |
| CCCCCCC1(C)N=C(N)N=C(N)C1c1ccc(Cl)c(Cl)c1.Cl (stereo not drawn) | 94 | 43 | 18 |
| CC[C@H](C)CNC(=O)c1ccnc(-c2ccc(CNC3Cc4ccccc4C3)cc2)c1.O=C(O)C(F)(F)F | 100 | 87 | 18 |
| Cc1cc(CN2CCCN(c3ccc4c(c3)CCN(Cc3ccc(-c5ncc[nH]5)cc3)CC4)CC2)n(C)n1 | 86 | 8 | 5 |
